This is a sample that favours compounds with a hit; in the whole collection about 2% have one here.
KKLEB tox: reduces viability of KKLEB cystic fibrosis airway cells; actives 0.36% (n = 360,000); KKLEB CF airway cells viability, ATPlite luminescence, overnight; stronger effect = lower value; cells stimulated with P. aeruginosa culture filtrate; activity change (cytotoxicity), % at 5 µM; AID 602141;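 active = corrected activity change at or below -50% at 5 µM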
LGR2 antag: Drosophila LGR2 receptor signaling inhibition; HEK293 LGR2, CRE-luciferase, bursicon-stimulated, 4 h; inhibition, % at 9.99 µM; actives 0.35% (n = 380,000); AID 720647;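 active = drop in luminescence signal, shown as inhibition above about 50% in the replicate tests, limit read from the data, passing the limit was not always enough; inconclusive = probably only some replicates passing the limit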;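 note: agonist challenge used bursicon conditioned medium at about half maximal strength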
PAX8 inh HTS: PAX8 transcriptional activity inhibition; RMG-I TPO-luciferase reporter, SteadyGlo, 24 h; inhibition, % at 12.6 µM; actives 1.2% (n = 360,000); AID 652154;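 active = mean replicate inhibition at least 60% with every replicate also reaching 60%; inconclusive = only one of the two criteria is met; inactive = mean below 60% and not all replicates reaching 60%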;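 note: luciferase light reporting Pax8 driven TPO promoter activity; plate controls were median of neutral control wells for no effect and mitoxantrone controls for full effect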
CF NFkB inh: inhibitors of cystic fibrosis induced NF-kB | KKLEB NF-kB-GFP reporter, PAF-induced, GFP fluorescence overnight | inhibition, % at 5 µM | actives 0.86% (n = 360,000);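 active = at least 50% inhibition at 5 µM, scaled per plate between neutral and stimulator controls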;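 note: PAF is a Pseudomonas aeruginosa culture filtrate used as stimulus; plate controls were PAF-stimulated DMSO wells for no effect and unstimulated DMSO wells for full effect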
Shn3 3UTR inh: Schnurri-3 reporter inhibition in Clone20 osteoblasts. Clone20 osteoblast Shn3 3'UTR firefly luciferase, 24 h. inhibition, % at 12.5 µM. actives 0.52% (n = 360,000). AID 588674;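 active = mean inhibition of at least 75% with every replicate also reaching 75%; inconclusive = mean inhibition at least 75% but some replicate below; inactive = mean inhibition below 75%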;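 note: 0% = median of neutral control wells and 100% = pilot-screen positive control compound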
EWS-Fli inh: blocks EWS/Fli oncoprotein-driven transcription; A673 NR0B1-luciferase reporter, viability-normalised; inhibition, % at 12.6 µM; actives 0.67% (n = 350,000); AID 651661;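 active = mean inhibition of at least 50% after viability correction, with every replicate also passing that limit; inconclusive = mean reaches 50% but only one of two replicates passes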;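 note: firefly luciferase signal divided by Alamar Blue viability fluorescence both relative to DMSO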
* marks the source's active call; other numbers are inactive results; ? = inconclusive; nt = no result shown.

SMILES | KKLEB tox | LGR2 antag | PAX8 inh HTS | CF NFkB inh | Shn3 3UTR inh | EWS-Fli inh
COc1ccc2c(c1)sc1nc(-c3ccccc3)cn12 | -96.2* | nt | nt | 22.4 | ? | nt
O=C(Nc1nc(-c2ccccn2)cs1)C1COc2ccccc2O1 (stereo unspecified) | -12.9 | 2.9 | 30.8 | 19.4 | 90.1* | 17.1
CCNC(=O)C[C@@H]1CC[C@H]2[C@H](COc3ccc(NC(=O)Nc4ccccc4F)cc3C(=O)N2C)O1 | nt | 2.4 | -3.6 | nt | nt | -0.6
COCC(C)n1c(C)cc(C(=O)COC(=O)c2cccn2C)c1C (stereo unspecified) | -0.7 | nt | -1.4 | 4.9 | 29.3 | 61.5*
Cc1ccc(-c2ccc(=O)n(CCC(=O)N3CCN(c4ccccc4)CC3)n2)cc1 | -10.2 | 3.4 | 62.7* | -2.9 | 3.0 | -2.8
C(=N\N1CCN(Cc2ccccc2)CC1)/c1ccc(-c2ccccc2)cc1 | -2.2 | -3.6 | -24.9 | -6.9 | 89.5* | -7.6
Cc1ccc(C)c(Cn2nnc3c(=O)[nH]c(C(=O)NCc4ccco4)nc32)c1 | -12.8 | -13.6 | nt | 22.7 | -28.0 | nt
Nc1cccc(-c2nc3ccc(N)cc3s2)c1 | 3.7 | nt | nt | -17.8 | 2.3 | nt
Cc1cccc(C)c1OCC(=O)OC/C(O)=C(\C#N)c1nc2ccccc2[nH]1 | -0.8 | nt | 68.8* | 2.2 | 15.1 | 9.1
Cc1cc(C(=O)COC(=O)c2ccco2)c(C)n1Cc1ccco1 | -2.5 | 91.5* | -131.2 | 0.8 | -21.8 | -8.7
C[C@@H]1CN([C@@H](C)CO)C(=O)c2cc(NC(=O)Nc3ccc(C(F)(F)F)cc3)ccc2O[C@@H](C)CCCCO[C@H]1CN(C)Cc1ccncc1 | nt | -7.9 | 86.3* | nt | nt | 14.0
CC(C)NC(=O)Nc1ccc2c(c1)CC(=O)N([C@H](C)CO)C[C@@H](C)[C@H](CN(C)Cc1ccc(Oc3ccccc3)cc1)O2 | nt | -6.4 | -10.0 | nt | nt | 10.5
CCc1c(C)[nH]n(-c2nc(-c3ccccc3)cs2)c1=O | 17.7 | -17.6 | -39.7 | -9.0 | -18.1 | -17.1
O=c1c(Cl)c(N2CCCCC2)cnn1-c1nc2ccccc2[nH]1 | -56.1* | nt | nt | 4.2 | 43.5 | nt
CC(C)NC(=O)Nc1cccc2c1O[C@@H](CN(C)C(=O)Nc1ccc(F)cc1)[C@H](C)CN([C@H](C)CO)C2=O | nt | -23.0 | 0.3 | nt | nt | -1.7
CC(C)C#Cc1cnc2c(c1)C(=O)N([C@H](C)CO)C[C@@H](C)[C@@H](CN(C)C(=O)Cc1ccncc1)O2 | nt | 1.9 | -5.1 | nt | nt | 2.3
COCC(=O)Nc1ccc2c(c1)OC[C@H](C)N(C(=O)CC1CC1)C[C@H](C)[C@H](OC)CN(C)C2=O | nt | -7.9 | -19.5 | nt | nt | -0.7
CN(c1ccccc1)S(=O)(=O)c1cccc(NC(=O)c2ccc3ncsc3c2)c1 | -0.1 | 8.4 | 8.9 | 0.8 | 88.1* | 11.6
COc1cccc(-c2ccc([C@@H]3[C@H](CO)N4CCCCN(CC5CC5)C[C@@H]34)cc2)c1 | nt | 33.3 | -11.2 | nt | nt | -7.0
Cc1noc(C)c1NC(=O)Nc1ccc2c(c1)C(=O)N([C@@H](C)CO)C[C@@H](C)[C@@H](CN(C)S(=O)(=O)c1ccc(F)cc1)OCCCC[C@H](C)O2 | nt | -19.8 | 3.3 | nt | nt | 2.7
COc1cc(-c2nnc(NC(=O)CCS(=O)(=O)c3ccccc3)o2)cc(OC)c1OC | 2.6 | -2.7 | 24.0 | 2.7 | -7.6 | -3.1
Oc1nc(Nc2cccc(Cl)c2)sc1/C=C1\C=Nc2ccccc21 | -3.9 | 4.5 | 4.8 | -6.7 | -18.8 | -3.2
C=CC[C@@H](CC(=O)N(CCO)Cc1ccccc1)C(=O)N[C@H](COC(=O)[C@@H](CC=C)Cc1ccc(F)cc1)c1ccccc1 | -15.5 | 6.5 | 37.5 | 10.5 | -4.7 | 3.8
C[C@@H]1CCCCO[C@H](CN(C)S(=O)(=O)c2ccc(Cl)cc2)[C@H](C)CN([C@H](C)CO)C(=O)c2cc(NS(=O)(=O)c3ccc(F)cc3)ccc2O1 | nt | -4.6 | 48.3 | nt | nt | 4.1
O=c1c2ccccc2cnn1-c1nc2ccccc2[nH]1 | -50.7* | 100.4* | 113.5* | -13.9 | 87.6* | 91.4*
SMILES | KKLEB tox | LGR2 antag | PAX8 inh HTS | CF NFkB inh | Shn3 3UTR inh | EWS-Fli inh
C[C@H]1CCCCO[C@@H](CN(C)S(=O)(=O)c2ccc(Cl)cc2)[C@@H](C)CN([C@@H](C)CO)C(=O)c2cc(NS(=O)(=O)c3ccc(F)cc3)ccc2O1 | nt | -2.7 | 62.6* | nt | nt | 6.6
C=CC[C@@H](CC(=O)N(CCO)Cc1ccccc1)C(=O)N[C@H](COC(=O)[C@@H](CC=C)CC(=O)OC(C)(C)C)Cc1c[nH]c2ccccc12 | 14.0 | 13.8 | 54.6 | 2.6 | 26.5 | -4.8
Cc1noc(C)c1S(=O)(=O)Nc1ccc2c(c1)CC(=O)N([C@@H](C)CO)C[C@@H](C)[C@@H](CN(C)S(=O)(=O)c1ccc(Cl)cc1)O2 | nt | 13.9 | 8.1 | nt | nt | -3.5
CCC(=O)N(C)C[C@@H]1Oc2cc(C3=CCCCC3)ccc2S(=O)(=O)N([C@@H](C)CO)C[C@@H]1C | nt | 15.8 | nt | nt | nt | -22.3
Cc1ccc2nc(-c3ccc(O)c(O)c3)cn2c1 | 5.1 | ? | 12.7 | -14.6 | 90.1* | 1.4
CCCCCCCCCCCCCCCC[n+]1ccc(/C=N/O)cc1 | -15.7 | 17.1 | 94.3* | 28.3 | 57.8 | 21.4
N#C[C@@H]1[C@@H](c2ccc(-c3ccccc3F)cc2)[C@@H](CO)N1C(=O)C1CCC1 | nt | -8.9 | 81.5* | nt | nt | -1.5
Cc1nn(Cc2noc(C(=O)NC3CCC(C)CC3)n2)c(C)c1Br (stereo unspecified) | 3.9 | -2.4 | -3.1 | -1.4 | 89.7* | nt
COc1ccc(-c2csc(NC(=O)C3CCN(c4ncnc5sc(C)c(C)c45)CC3)n2)cc1OC | -3.4 | 9.5 | 25.9 | 38.0 | 95.6* | 34.4
COc1ccc(OC)c(C2=CC(=O)C[C@H](c3ccc4c(c3)OCO4)C2)c1 | -32.1 | 3.4 | -6.6 | 33.0 | -11.3 | 65.7*
O=C(Oc1c(-c2ccccc2Cl)oc2ccccc2c1=O)c1ccc(Cl)cc1 | -4.1 | 7.2 | 68.0* | 49.9 | -16.0 | 3.8
Cc1ccc(S(=O)(=O)Nc2ccc3c(c2)C(=O)N([C@H](C)CO)C[C@@H](C)[C@H](CN(C)Cc2ccc(Cl)c(Cl)c2)OCCCC[C@H](C)O3)cc1 | nt | -31.5 | 96.0* | nt | nt | 29.4
C[C@@H]1CN([C@H](C)CO)C(=O)Cc2cc(NS(=O)(=O)c3cccs3)ccc2O[C@H]1CN(C)S(=O)(=O)c1cn(C)cn1 | nt | -8.9 | -60.3 | nt | nt | -0.2
O=C(c1ccc(CS(=O)c2ccccc2Cl)o1)N1CCN(c2ccccc2)CC1 (stereo unspecified) | -18.8 | -6.3 | 12.0 | 29.9 | 10.1 | 56.0*
N#C/C(=C\c1ccc(N2CCOCC2)o1)c1ccccc1 | 14.4 | 9.3 | nt | -40.1 | 92.1* | -10.9
Cn1c(NC2CCCCC2)cc(=O)n(C)c1=O | 6.0 | 3.1 | -19.7 | 7.9 | 4.0 | 0.3
COc1ccc(C2=Nn3c(nnc3-c3ccccc3C(F)(F)F)SC2)cc1OC1CCOC1 (stereo unspecified) | -7.7 | 2.6 | 23.2 | 29.9 | 4.5 | 32.2
